Assay outcomes: PubChem BioAssay, several laboratories
Most compounds without a hit are left out; they make up all but 2.7% or so of the library.
TMEM16A act: activates or potentiates the mouse TMEM16A chloride channel. B-score at 10 µM. HEK293 TMEM16A/YFP-H148Q/I152L, iodide quench fluorescence; stronger effect = lower value. Q8BHY3. 340,000 tested, 0.3% active. AID 623877;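 active means fluorescence-ratio B-score plate-corrected deviation score at least 3 library SD below zero, with starting fluorescence score within 5 deviations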;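 further: channel opened by trigger with iodide after compound preincubation; score built on the fluorescence ratio of max minus min over baseline; more negative score means more quench and so TMEM16A activation or potentiation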
IDE cell activ: boosts human insulin-degrading enzyme activity in HEK cells; FAbeta-B cleavage, fluorescence polarization; 0% vehicle, 100% cell-free pure enzyme wells; 340,000 tested, 0.073% active; activation, % at 5.96 µM; P14735;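 active means activation above the mean of all tested compounds plus 3 SD, set per screening campaign, cut at about 17% in these data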
TMEM16A inh: mouse TMEM16A channel inhibition, primary screen. Q8BHY3. HEK293 TMEM16A/YFP iodide influx fluorescence, ionomycin. normalized B-score (activity score, 25-100; higher = stronger inhibition) at 10 µM. 310,000 tested, 1.2% active. AID 588511;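 active means ratio plate-corrected score three or more library SD toward inhibition, starting fluorescence score within five deviations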;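 further: score derived from kinetic fluorescence span divided by baseline fluorescence per well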
CHT inh: inhibitors of human choline transporter CHT; Q9GZV3; CHT-expressing cells, membrane potential dye, choline response; stronger effect = lower value; B-score at 10 µM; 310,000 tested, 0.86% active;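 active means B-score over 3 SD under the library average, and starting fluorescence ratio not unusually high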;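 further: choline stimulus applied at its EC90 after an EC20 pre-addition; B-score computed on integrated fluorescence ratio after choline addition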
Target sequence (Q9GZV3 whole entry, looked up): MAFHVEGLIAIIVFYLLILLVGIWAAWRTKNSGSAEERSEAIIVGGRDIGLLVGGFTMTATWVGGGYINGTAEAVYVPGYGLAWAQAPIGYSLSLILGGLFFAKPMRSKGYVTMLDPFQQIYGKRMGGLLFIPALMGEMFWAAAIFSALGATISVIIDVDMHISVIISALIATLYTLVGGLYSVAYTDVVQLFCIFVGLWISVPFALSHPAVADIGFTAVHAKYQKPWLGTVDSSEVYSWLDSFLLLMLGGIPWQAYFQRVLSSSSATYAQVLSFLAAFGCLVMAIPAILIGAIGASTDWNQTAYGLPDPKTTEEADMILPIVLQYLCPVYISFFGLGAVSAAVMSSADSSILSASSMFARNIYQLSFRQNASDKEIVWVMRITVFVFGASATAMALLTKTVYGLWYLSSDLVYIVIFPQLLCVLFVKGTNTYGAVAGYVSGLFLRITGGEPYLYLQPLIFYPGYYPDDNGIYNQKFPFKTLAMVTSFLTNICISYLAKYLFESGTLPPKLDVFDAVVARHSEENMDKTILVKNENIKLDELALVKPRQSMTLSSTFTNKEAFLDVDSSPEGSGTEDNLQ
IDE cell inh: inhibits human insulin-degrading enzyme in HEK cells | P14735 | FAbetaB cleavage, fluorescence polarization | inhibition, % at 5.59 µM | 320,000 tested, 0.41% active;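 active means percent inhibition above the average of all tested compounds plus 3 SD, set per screening campaign, cut at about 16% in these data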;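 further: IDE supplied by intact live HEK cells; FP after avidin binding of uncleaved biotin substrate so inhibition keeps polarization high; 0% = DMSO wells and 100% = 60 µM reference IDE inhibitor Ii1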
CHT PAM: human CHT allosteric activation. Q9GZV3. CHT-expressing cells, membrane potential dye, choline EC20; stronger effect = higher value; LV-AA mutant CHT in HEK293 cells. B-score at 10 µM. 310,000 tested, 0.49% active;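 active means initial fluorescence not abnormally high and integrated response B-score, plate-corrected, over 3 SD above library mean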
* hit, by the source's call; i = inactive; nt = no result given.

SMILES	TMEM16A act	IDE cell activ	TMEM16A inh	CHT inh	IDE cell inh	CHT PAM
C=CCN(C(=O)c1csnn1)C(C(=O)NC1CCCC1)c1ccc(OC)cc1 (configuration not stated)	i	1.6	i	i	-0.7	i
O=C(Nc1cccnc1)Nc1ccccn1	-6.4*	5.3	i	i	-3.8	i
O=C(COC(=O)CCC(=O)c1cccs1)Nc1ccccc1C(F)(F)F	i	2.3	nt	nt	1.0	nt
CCOC(=O)C1CCCN(C(=O)Cn2ncc3c([nH]c4ccc(C)cc43)c2=O)C1 (configuration not stated)	i	6.9	i	i	-0.5	i
Cc1ccc(-c2nc(CSCC(=O)N3CCN(c4ccccn4)CC3)c(C)o2)cc1	i	2.5	25*	i	-0.9	i
CC(C)COc1ccc(CSCCNC(=S)Nc2ccccc2)cc1	i	5.9	100*	i	4.8	i
O=C(/C(N=Nc1cccc(C(F)(F)F)c1)=C(/O)c1cccs1)C(F)(F)F	i	3.4	100*	i	6.5	i
CC1Cc2cc(/C(O)=C3/C(=O)C(=O)N(CCCn4ccnc4)C3c3ccc(F)cc3)ccc2O1 (configuration not stated)	i	-0.9	i	i	0.6	i
CC(=O)Nc1ccc(S(=O)(=O)NCCc2ccccn2)cc1	i	18.3*	i	i	0.8	i
CC(=O)Nc1ccc(N2S(=O)(=O)c3ccccc3S2(=O)=O)cc1	i	20.3*	i	i	-0.5	i
O=C(NCCCN1CCCC1=O)C(=O)NCC1OCCCN1S(=O)(=O)c1cc(F)ccc1F (configuration not stated)	i	0.6	i	i	-2.3	i
CCC1(C)Cc2c(sc(NC(=S)NC(=O)c3ccccc3)c2C#N)CO1 (configuration not stated)	i	-7.0	i	i	1.7	i
CC1(C)C2CCC1(CS(=O)(=O)NC(CC(=O)O)c1cccc(Br)c1)C(=O)C2 (configuration not stated)	i	-0.6	i	i	-1.5	i
Cc1c(N2C(=O)/C(=C\c3ccccc3O)SC2=S)c(=O)n(-c2ccccc2)n1C	i	-28.8	i	i	10.7	i
Cc1ccc2c(c1)N(S(=O)(=O)c1ccc(CN3C(=O)c4cccnc4C3=O)cc1)CCO2	-22.9*	0.9	i	i	-2.2	i
Cc1ccc(NC(=O)CN(C)CC(=O)N(C)Cc2ccccc2)cc1	i	1.7	nt	nt	-0.8	nt
CCCc1cc(=O)oc2c3c(cc(OCC(=O)NCc4ccccn4)c12)OC(C)(C)CC3	i	-2.0	i	i	3.6	i
CC1CCN(C(=O)CSc2nnc(CNC(=O)c3ccco3)o2)CC1	-14.8*	10.1	i	i	2.3	i
CC(C)c1cccc(-c2ccc3c(c2)S(=O)(=O)c2cccc(C(=O)NC4CCCC4)c2C3=O)c1	i	3.5	nt	nt	8.4	nt
Cc1ccc2nc(N3C(=O)C(O)=C(C(=O)c4ccco4)C3c3ccc(O)cc3)sc2c1 (configuration not stated)	i	2.7	25*	i	2.5	i
O=C(COc1ccc(-n2ccnc2)cc1)Nc1cccc(Cl)c1	i	0.9	25*	i	5.3	i
O=C(Nc1ccc(Nc2ccncc2)cc1)c1ccc([N+](=O)[O-])cc1	-6.08*	2.5	i	i	1.3	i
C/C(CC(=O)Nc1ccc(N(C)C)cc1)=N\NC(=O)c1ccncc1	i	18.4*	i	i	1.0	i
CSc1nnc(NC(=O)c2nc(S(=O)(=O)Cc3ccccc3)ncc2Cl)s1	i	5.9	i	-9.2*	5.3	i
N#Cc1c(C(F)(F)F)cc(-c2ccc(F)cc2)[nH]c1=O	i	2.5	i	i	1.1	i
Cc1cc(NC(=O)c2ccco2)sc1C	i	1.7	nt	nt	3.7	nt
Cc1nc(Cc2nnc(SC(C)C(=O)N3c4ccccc4NC(=O)C3(C)C)o2)cs1 (configuration not stated)	i	20.2*	nt	nt	-6.3	nt
COc1ccc2cc(C(=O)N3CCC(Cc4ccccc4)CC3)[nH]c2c1	i	0.7	i	i	5.9	i
